IP6K1 inh – IP6K1 kinase inhibition. actives 0.81% (n = 140,000). activity change, % (series mostly up to about 58 µM). IP6K1 kinase, ADP-Glo luminescence, 2 h; active compounds read low; in the data active = activity change below about -25%; note: % is set by controls: 0 for no effect and ±100 for the full control effect
Target sequence (Q92551 whole entry, looked up): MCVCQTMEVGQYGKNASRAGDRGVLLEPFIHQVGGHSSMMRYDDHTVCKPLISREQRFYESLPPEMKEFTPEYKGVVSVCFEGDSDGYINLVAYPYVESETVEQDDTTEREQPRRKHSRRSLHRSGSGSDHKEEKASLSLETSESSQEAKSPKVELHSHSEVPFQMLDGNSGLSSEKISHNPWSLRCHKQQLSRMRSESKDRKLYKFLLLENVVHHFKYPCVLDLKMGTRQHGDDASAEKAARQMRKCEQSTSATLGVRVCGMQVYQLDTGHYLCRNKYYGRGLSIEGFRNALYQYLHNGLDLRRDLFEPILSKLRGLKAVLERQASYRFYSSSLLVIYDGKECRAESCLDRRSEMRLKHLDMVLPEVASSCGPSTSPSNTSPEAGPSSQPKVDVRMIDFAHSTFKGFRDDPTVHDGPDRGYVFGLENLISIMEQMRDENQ
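ADP-Glo luminescence measures ADP made by human IP6K1 during a 2 h RT reaction with ATP/IP6 (mix at 1.3 mM/130 uM); top library doses 57.5 and 19.1 uM final.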
KDM5B inh – KDM5B demethylase inhibition; Q9UGL1; KDM5B demethylase, FDH-coupled NADH fluorescence (FDH is formaldehyde dehydrogenase); Potency, µM (highest dose often 57.7 µM), most hits filed as inhibitors; actives 2.6% (n = 220,000); AID 1347165; active = well fitted inhibition curve with a large enough effect; inconclusive = small, poorly fitted or top-dose-only effect; inactive = no such curve, though single readings can be large or run the other way; note: potency is the fitted concentration of half-maximal effect; 0% is about no effect; nearly all actives have a fitted effect of over 70% in size
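qHTS format, multiple compound concentrations. Buffer 50 mM HEPES pH 7.5/0.01% Tween-20; 200 nM KDM5BΔAP final; 10 min compound preincubation; substrate-mix levels 12.5 µM peptide, 25 µM α-KG, 0.25 mM NAD⁺; 30 min RT; ΔRFU.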
Starred values were filed as active, the others as inactive; i = inactive; ? = inconclusive; . = no result shown. This is a sample that favours compounds with a hit; in the whole collection about 2.8% have one here.

SMILES | IP6K1 inh | KDM5B inh
O=C1NCCCCCCN(C(=O)CCC2CCCC2)[C@H]2C[C@H](c3nc(Cc4ccccc4)no3)C[C@@H]12 | 0 | i
CCOc1ccc(C2Cn3nnc(-c4nc(-c5cccc(OCC)c5)no4)c3CO2)cc1 (stereo unspecified) | 3 | ?
CNC(=S)NNC(=O)c1ccccc1 | . | i
CN1CCCC(CN(C)C(=O)c2cc(-c3cnn(CCO)c3)nc3ccccc23)C1 (stereo unspecified) | 8 | 32µM*
CS(=O)(=O)N1CCCC(OCc2noc(-c3cccnc3)n2)C1 (stereo unspecified) | 10 | .
COc1ccc(CC(=O)NCc2ccc3c(c2)CCN3C(=O)c2ccc(Cl)cc2)cc1 | -12 | i
CCc1noc(-c2ccn3c(CNC(=O)C4CCCCC4)nnc3c2)n1 | 18 | 28µM*
Cn1c(C(=O)NCc2ccoc2)nc2nc(-c3ccccc3)c(Cl)cc21 | -3 | 35µM*
COc1cccc(-c2c(C(=O)NCc3ccc(Cl)cc3)nc3sccn23)c1 | -13 | .
O=S(=O)(CCN1CCOC(c2ccccc2)C1)c1ccccc1 (stereo unspecified) | . | i
COC(=O)c1ccc(NC(=O)COc2cc(C)c(Cl)c(C)c2)cc1 | . | i
O=S(=O)(Cc1ccccc1)N1CCC(OC2CCN(Cc3cccnc3)CC2)CC1 | -2 | i
CCCOc1nccnc1NC1CCN(C(=O)c2ccccn2)CC1 | 4 | 28µM*
O=C(CCCc1ccccc1)Nc1ccc(OC2CCNCC2)nc1 | 7 | 18µM*
Cc1ccc(Cc2c(C)nc3c(C(=O)N4CCC(Cc5nncn5CC5CC5)CC4)cnn3c2C)cc1 | 13 | 28µM*
O=C(Nc1ccc(Cn2cncn2)cc1)c1csc(NCc2ccccc2)n1 | . | i
Cc1cccc(NC(=O)N2CC=C(c3c[nH]c4ccccc34)CC2)c1C | 3 | ?
NS(=O)(=O)c1ccc(NC(=O)CN(Cc2ccc3c(c2)OCO3)C2CCCC2)cc1 | . | i
CCN(CC)C(=O)c1ccc2c(c1)n(Cc1ccc(OC)cc1)c(=O)c1ccnn12 | 10 | i
COc1ccc(NC(=O)c2ccc3c(c2)C2(CCCN(C)C2)CN3Cc2cccnc2)cc1 (stereo unspecified) | 6 | i
COc1ccc2c(c1)C(C[C@H]1CN(C(=O)C(C)(C)C)CC[C@H]1CC(=O)O)=NCC2 | 11 | 35µM*
CSc1ccc(-c2cccc(C(=O)NCCNC(=O)N(C)C)c2)cc1 | 7 | .
O=C(NC1CCN(c2ccc(=O)n(CC3CC3)n2)CC1)c1cnccn1 | -11 | ?
COc1ccc(F)cc1-c1ncc2c(n1)OCCN(c1cccc(C(F)(F)F)c1)C2=O | -6 | 40µM*
CC1(CNc2ccccc2)COc2ccc(C(=O)NCCN3CCOCC3)cc2N1 (stereo unspecified) | -2 | i
SMILES | IP6K1 inh | KDM5B inh
C=CCN(CC(F)(F)F)C(=O)c1ccc(NC(=O)NC2CC2)cc1 | . | i
COc1ccc(F)cc1-c1ccc(CN2CCC(N[S+](=O)([O-])c3ccc(NC(C)=O)cc3)C2)cc1 (stereo unspecified) | -7 | .
O=C(c1ccccc1F)N1CCC2(CC1)CC(c1cccc(C(F)(F)F)c1)=NO2 | -1 | .
Cc1ccccc1C(=O)NC1(C(F)(F)F)N=C(c2ccccc2)N(Cc2ccco2)C1=O (stereo unspecified) | . | i
COCc1nc2nc(-c3ccccc3)c(-c3ccnc(OC)c3)cc2n1C | 7 | i
CCC1(CC)CCN(C(=O)CC2COc3ccc(C(=O)N(C)C)cc3N2C)C1 (stereo unspecified) | 11 | i
C=CCNCc1ccc(-c2cccc(C(F)(F)F)c2)o1 | . | i
Cn1ncc2c(C(=O)Nc3ccc(Cl)cc3)cc(-c3ccccc3C(F)(F)F)nc21 | 10 | .
CCCCCNC(=O)Cc1csc2nc(C)c(-c3cc(C)n(-c4cccc(C)c4C)n3)c(=O)n12 | 23 | 32µM*
COc1ccc(NC(=O)CC#N)c(C)c1 | . | i
CCS(=O)(=O)c1ncc(Cl)c(C(=O)Nc2ccc(S(=O)(=O)N(C)c3ccccc3)cc2)n1 | -21 | ?
OC1(CN2CCCCC2)CCN(c2cccc(C(F)(F)F)n2)C1 (stereo unspecified) | -4 | 28µM*
O=C(c1cccc(Cl)c1)N1Cc2ccccc2CC2(CCCN2Cc2ccncc2)C1 (stereo unspecified) | -11 | 50µM*
Cc1ccc2c(C(=O)NCc3cccc(Cl)c3)cc(NC(=O)C(C)C)cc2n1 | 28 | 25µM*
O=C(Cn1ccc2c(Br)cccc21)NC1CC1 | . | i

High-throughput results deposited in PubChem BioAssay by National Center for Advancing Translational Sciences (NCATS).
